PubChem BioAssay (Tox21)
Active and inactive are the calls of the source. Entries that show only a call come without a potency. Calls come from the whole dose curve.

Experiment: qHTS assay to identify small molecule agonists of the sonic hedgehog signaling (Shh) pathway (AID 1259368); note: nearly all actives have a fitted effect of over 15% in size
Conditions: NIH/3T3 Gli1-Luc reporter, luciferase, 24 h; series mostly up to 92.4 µM
Source text: National Center for Advancing Translational Sciences [NCATS]
NIH Chemical Genomics Center [NCGC]
U.S. Environmental Protection Agency [EPA]
National Institutes of Environmental Health Sciences [NIEHS]
National Toxicology Program [NTP]
The sonic hedgehog (Shh) pathway is essential for normal embryonic development. Dysregulation of the Shh pathway can cause severe developmental defects in organs. Therefore chemicals that interfere with the pathway are potential developmental toxicants. A cell line designated 3T3Gli1-Luc (DMB/OARSA/CFSAN/FDA, Laurel, MD), a NIH/3T3 derived clone containing stably integrated Gli1-Luc reporter is used to detect chemical interference of the Shh pathway, by changes in the expression of the firefly Luc gene under the control of the Gli1 transcriptional response element. This cell line was used to screen Tox21 libraries for identifying and prioritizing the potential developmental toxicants that interfere Shh pathway.
3T3 Gli1-Luc cells were dispensed at 2,000 per well in 5uL of culture medium into white solid bottom 1536-well plates (Greiner Bio-One, Monroe, NC) using a Multidrop Combi (Thermo Scientific, Waltham, MA) dispenser. The assay plates were incubated at 37 C and 5% CO2 for 4hr, and then 23nL of compounds dissolved in DMSO and positive control were transferred using a Pintool station (Wako, San Diego, CA). The assay plates were incubated at 37C and 5% CO2 for 24hr. For luciferase read, 4uL of Amplite Luciferase reporter gene assay reagent (AAT Bioquest, Inc. Sunnyvale, CA) was added to each well of the assay plates using Flying Reagent Dispenser (FRD, Aurora Discovery, San Diego, CA) and incubated at room temperature for 30min. The luminescence signal was measured using a ViewLux plate reader (Perkin Elmer, Shelton, CT).
Potency is the fitted concentration of half-maximal effect.

Structure (SMILES)	Potency
CC(C)(C)C(=O)C(Oc1ccc(Cl)cc1)n1ccnc1 (stereo not given)	inactive
COc1cc2[nH]c(=O)[nH]c(=O)c2cc1OC	inactive
C=CC(=O)NCOCC(C)C	inactive
NC(=O)Nc1ccc(Cl)cc1	inactive
O=C(O)c1ccccc1NCCc1ccccc1	inactive
Cc1ccc(/C=N/n2c(-c3ccccc3)csc2=S)cc1	inactive
COCCOC(=O)C1=C(C)NC(C)=C(C(=O)OC/C=C/c2ccccc2)C1c1cccc([N+](=O)[O-])c1 (stereo not given)	inactive
CCC(C)(O)CCC=C(C)C (stereo not given)	inactive
CC(C)(C)C(=O)O	inactive
CC1=C(/C=C/C(C)=C\C=C\C(C)=C\C(=O)O)C(C)(C)CCC1	8.63 µM (active)
O=S1OCCO1	inactive
CCOC(=O)C(C)Oc1ccc(Oc2nc3ccc(Cl)cc3o2)cc1 (stereo not given)	inactive
CC(C)=CC=O	inactive
NC(=O)Nc1ccc(Cl)c(Cl)c1	inactive
CCC(=O)Oc1ccc(/C(CC)=C(\CC)c2ccc(OC(=O)CC)cc2)cc1	inactive
Nc1nccs1	inactive
C=CCNc1nc(NCC=C)nc(N2CCN(C(c3ccc(F)cc3)c3ccc(F)cc3)CC2)n1	inactive
OCCSc1ccccc1	inactive
C=C(C)C(=O)OCCOC(=O)CC(C)=O	inactive
CCCC1C(CC)=CC(CC)=CN1c1ccccc1 (stereo not given)	inactive

Structure (SMILES)	Potency
CCn1cc(C(=O)O)c(=O)c2cc(F)c(N3CCNCC3)nc21	inactive
CCn1nc(C)c2c1C(=O)NCC(c1ccc(O)cc1)=N2	inactive
CC1=CC(O)CC(C)(C)C1 (stereo not given)	inactive
CCOC(=O)CC(=O)C(=O)OCC	inactive
O=[N+]([O-])c1cccc(S(=O)(=O)NCCNS(=O)(=O)c2cccc([N+](=O)[O-])c2)c1	inactive
CO/N=C1\CN(c2nc3c(cc2F)c(=O)c(C(=O)O)cn3C2CC2)CC1CN (stereo not given)	inactive
CN1Cc2cc(C(=O)N3CCC(C4CCNCC4)CC3)ccc2N[C@@H](CC(=O)O)C1=O	inactive
C/C=C/C=C/CCCCCCCO	inactive
NCC1CCCC(CN)C1 (stereo not given)	inactive
CC(Cl)C(Cl)Cl (stereo not given)	inactive
Oc1ccc(Nc2ccccc2)cc1	inactive
C=CC(C)(C)CC(=O)OC	inactive
CC(C)CCCCCOC(=O)CCCCC(=O)OCCCCCC(C)C	inactive
O=C(C(=O)c1ccccc1)c1ccccc1	inactive
C[Si]1(C)O[Si](C)(C)O[Si](C)(C)O1	inactive
Cc1ccccc1N1C(=O)c2cc(S(N)(=O)=O)c(Cl)cc2NC1C (stereo not given)	inactive
Nc1ccc(C(=O)OCCCOC(=O)c2ccc(N)cc2)cc1	inactive
CO[C@H]1O[C@H](CO)[C@@H](O)[C@H](O)[C@H]1O	inactive
CCOC(=O)OCC	inactive
CCCCC(CC)C(=O)OCCOCCOCCOCCOC(=O)C(CC)CCCC (stereo not given)	inactive
